These results are taken from PubChem BioAssay AID504332 (National Center for Advancing Translational Sciences (NCATS), 2011).

Among all 350,000 compounds or so, about 31,000 (8.9%) were called active. Where a call stands in place of a potency, no number is given. Inconclusive results (about 15%) are left out. For the sample, actives were picked, then their nearest neighbours and some compounds at random. Values without a mark were called inactive. The call rests on the fitted dose curve; in most records, active means well fitted inhibition curve with a large enough effect; inconclusive means small, poorly fitted or top-dose-only effect; inactive means no such curve, though single readings can be large or run the other way.
Potency means the concentration at half of the fitted maximal effect.

Sequence of Histone-lysine N-methyltransferase EHMT2 (Homo sapiens) (Q96KQ7 913-1193 limits assumed): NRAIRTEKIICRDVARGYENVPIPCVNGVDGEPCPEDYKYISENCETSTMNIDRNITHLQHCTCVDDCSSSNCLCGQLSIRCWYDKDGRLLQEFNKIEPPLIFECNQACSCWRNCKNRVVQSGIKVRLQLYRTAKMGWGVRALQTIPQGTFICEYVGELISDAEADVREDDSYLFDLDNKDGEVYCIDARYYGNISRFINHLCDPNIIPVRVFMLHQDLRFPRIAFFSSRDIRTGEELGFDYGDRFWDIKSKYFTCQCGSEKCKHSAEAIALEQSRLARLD

The assay concerns the target Histone-lysine N-methyltransferase EHMT2 (Homo sapiens) (UniProt Q96KQ7). Nature of the assay: qHTS Assay for Inhibitors of Histone Lysine Methyltransferase G9a. Further: nearly all actives have a fitted effect of over 75% in size. Particulars: G9a H3K9 monomethylation, AlphaScreen, 2 h; series mostly up to 59 µM. An excerpt: Methylated lysines, on the N-terminal tails of histone proteins serve as epigenetic markers to recruit factors that can then modify local chromatin structure to lead to functional consequences. G9a and other members of the SUV39 family of the SET domain-containing superfamily of histone lysine methyltransferases (HMT) have been identified to specifically methylate Lys9 of histone H3 (H3K9). G9a catalyzes the mono- and di-methylation of H3K9 in mammalian euchromatic regions, where the resulting H3K9me2 is indicative of transcriptional repression. […] The inhibition of G9a will result in transcriptional activation and work synergistically with DNA methyltransferase and histone deacetylase inhibitors, to kill cancer cells. This qHTS assay for identification of G9a inhibitors is a chemiluminescence based AlphaScreen (PerkinElmer). Methylation of biotinylated-histone peptide is measured through specific antibody-based detection, in conjunction with streptavidin-coated donor and anti-IgG antibody-coated acceptor beads. The method is particularly well suited for detection of inhibitors acting by the desired histone peptide competitive mechanism and is applicable to testing other HMTs. Although AlphaScreen has significant advantages with its utility in a variety of epigenetic target assays, the primary screening data provided in this deposition should be used with caution due to the prevalence of screening artifacts. An AlphaScreen counterscreen is highly recommended to be run against any putative actives to eliminate non specific artifacts. Alternatively, one can use other AlphaScreen assays in PubChem to filter out promiscuous hits. Quinn et al. A chemiluminescence-based method for identification of histone lysine methyltransferase inhibitors. Mol Biosyst 6(5): 782-8. 2010. PMID: 20567762 [2] Baell,Holloway. New substructure filters for removal of pan assay interference compounds (PAINS) from screening libraries and for their exclusion in bioassays. J Med Chem. 53(7):2719-40. 2010. PMID: 20131845 NIH Molecular Libraries Probe Production Network [MLPCN] NIH Chemical Genomics Center [NCGC] Structural Genomics Consortium (SGC) NIH Grant: 5U54 MH084681-02
To each well of a 1,536w plate, 2ul of HMT enzyme (final 20nM) were added, using a nanoliter dispenser. The G9a- and GLP-inhibitor BIX-01294 (CID: 25150857) are used as an intraplate control, with a 16-point titration in duplicate. A Kalypsys pin-tool transferred 23nl of library compound solution in DMSO to each well. Following a 15 min incubation of enzyme with compounds at room temperature, 1ul mixture of b-H3K9 peptide substrate (final 500nM) and SAM cofactor (final 20uM) were added. Reactions were allowed to proceed at room temperature for 2 hours. Methylated b-H3K9 peptide product was detected with 0.5 ug/mL rabbit polyclonal anti-monomethyl histone H3K9 antibody (Abcam Inc., Cambridge, MA) and 20 ug/mL each streptavidin-coated donor and anti-rabbit IgG acceptor AlphaScreen beads. Antibody and beads were added in a 1ul dispense, for a final volume of 4ul, and plates were incubated, protected from the light, for 10 min at room temperature. Microplates were then read on an EnVision multilabel plate reader using the 1,536 plate HTS AlphaScreen aperture (excitation time 80 ms, measurement time 240 ms).
With `C=CCn1c(=O)c(C(=O)NCc2ccc3c(c2)OCO3)c(O)c2ccccc21`, the Potency result was “inactive”.

For the compound `COc1ccc(-c2noc(CCCC(=O)NC3CCCC3)n2)cc1OC`, the Potency is 79.4 µM (active).

Regarding `CCOC(=O)N1CCc2c(sc(NCc3cccc(F)c3)c2C(=O)Nc2ccccc2OCC)C1`, the Potency is 1.41 µM (active).

In the case of `CC(Sc1nnc(-c2cccs2)n1C1CC1)C(=O)NCC1CCCO1` (stereo unspecified), the activity, negative = inhibition is 29.1% [at 12.7 µM].

Regarding `COc1ccc(CC(=O)Nc2nc(-c3ccc(F)c(F)c3)cs2)cc1OC`, the activity, negative = inhibition is -13.8% [at 102 µM].

Regarding `COC(=O)c1ccccc1NC(=O)C(Cc1ccccc1)N1Cc2ccccc2C1=O` (stereo unspecified), the Potency result was “inactive”.

With `COc1cc(N=Cc2c(O)c3ccccc3oc2=O)c(OC)cc1Cl`, the activity, negative = inhibition was 16.1% [at 0.501 µM].

In the case of `O=C(Nc1ccccc1C(=O)N1CCCCC1)c1ccco1`, the Potency result is “inactive”.

Turning to `CC(=O)Nc1ccc(S(=O)(=O)N2CCC(C(=O)N[C@@H](Cc3ccccc3)C(=O)O)CC2)cc1`, the Potency entry was “inactive”.

As for `CC(C)S(=O)(=O)c1oc(-c2ccc(F)cc2)nc1S(=O)(=O)c1ccc(F)cc1`, the Potency result is “inactive”.

For the compound `COc1ccc(-c2nn3c(-c4ccccc4)nnc3s2)cc1OC`, the Potency is 35.5 µM (active).

`COc1cccc(-n2nc(C(=O)N3CCN(Cc4ccccc4)CC3)c3ccccc3c2=O)c1`: the Potency entry is “inactive”.

Take `O=C(CNS(=O)(=O)c1ccc2ccccc2c1)Nc1ccc(F)c(F)c1F`: the activity, negative = inhibition was 2.41% [at 12.7 µM].

For the compound `O=C(c1ccc(Br)cc1)N(Cc1cccs1)c1ccc(F)cc1`, the Potency entry was “inactive”.

`O=C(Nc1ccc(N2CCN(C(=O)c3ccccc3)CC2)c(Cl)c1)c1cccnc1`: the Potency result was “inactive”.

Consider `COc1cccc(NC(=O)C(Sc2nnnn2C)c2ccccc2)c1` (stereo unspecified), for which the Potency result is “inactive”.

For the compound `Oc1ccccc1N1CCN(C(=S)NCc2ccccc2)CC1`, the Potency is 31.6 µM (active).

Regarding `Cc1cc(C(C)(C)C)cc(S(=O)(=O)Nc2ccc(C(=O)O)cc2)c1C`, the activity, negative = inhibition is -12.7% [at 102 µM].

In the case of `Fc1ccccc1/C=C1\CCCC2=C1Nc1ncnn1C2c1ccccc1F` (stereo unspecified), the Potency was 35.5 µM (active).

Turning to `COc1ccc(NC(=O)CN(C)C(=O)Cc2coc3cc(C)c(C)cc23)cc1`, the Potency was 50.1 µM (active).

For the compound `CCC1S/C(=N/N=C/c2ccco2)NC1=O` (stereo unspecified), the Potency entry is “inactive”.

As for `OC(COc1ccc2ccccc2c1)CN1CCOCC1` (stereo unspecified), the Potency entry is “inactive”.

As to `Cc1cc(C)c2oc(C(=O)Nc3ccc(S(=O)(=O)N4CCCCCC4)cc3)cc(=O)c2c1`, the Potency result was “inactive”.

In the case of `COCCNC(=O)/C(C#N)=C/c1cccc(OCc2ccccc2)c1`, the Potency result is “inactive”.

Regarding `CCOc1ccc(C(=O)NCC(=O)N2CCN(c3ccc(C(F)(F)F)cn3)CC2)cc1`, the Potency result is “inactive”.

As to `CCc1cccc(NC(=O)CN(c2ccc(C)c(C)c2)S(=O)(=O)c2ccsc2C(=O)OC)c1`, the Potency result is “inactive”.

In the case of `O=C(C1CC(=O)N(C2CCCC2)C1)N1CCN(c2cccc(C(F)(F)F)c2)CC1` (stereo unspecified), the Potency result is “inactive”.

For `COc1cc(OC)c(-n2c(C)cc(C=O)c2C)cc1Cl`, the activity, negative = inhibition is -24.2% [at 102 µM].

For the compound `O=C(COC(=O)Cc1c[nH]c2ccccc12)NCCc1ccccc1`, the Potency entry is “inactive”.

With `Cc1cc(Cl)c2oc(C(=O)NC(C)c3ccncn3)c(C)c2c1` (stereo unspecified), the Potency entry was “inactive”.

As to `COc1ccccc1NC(=O)c1oc2ccccc2c1NC(=O)COc1ccccc1OC`, the Potency result was “inactive”.

On to `Cc1ccc(-c2nn(-c3ccc(F)cc3)cc2C(=O)NCC(c2cccs2)N2CCOCC2)cc1` (stereo unspecified), for which the activity, negative = inhibition is 6.67% [at 102 µM].

As for `CC(C)Oc1ccc(NC(=O)c2cc3ccccc3o2)cc1`, the Potency result is “inactive”.

Regarding `COc1cccc(C(=O)OCC(=O)c2[nH]c(C)c(C(C)=O)c2C)c1`, the activity, negative = inhibition was -42.2% [at 12.7 µM].

Consider `CC(C)C(C)(C#N)NC(=O)CSc1nncn1-c1ccccc1` (stereo unspecified), for which the Potency result was “inactive”.

Consider `COc1ccc(CCNC(=O)c2cnc3sc(N4CCCCCC4)nn3c2=O)cc1OC`, for which the Potency result was “inactive”.

In the case of `Cc1ccc(S(=O)(=O)N[C@@H](Cc2ccccc2)C(=O)N2CCC(C(=O)N[C@H](C(=O)O)C(C)O)CC2)cc1` (stereo partly specified), the activity, negative = inhibition was 1.01% [at 102 µM].

Consider `Cc1ccc(OCCSc2nc3ccc(NC(=O)COc4ccc(C)cc4)cc3s2)cc1`, for which the Potency entry is “inactive”.

Consider `COc1ccc(Cn2cc(C(=O)c3ccc(C)cc3)c(=O)c3cc(OC)c(OC)cc32)cc1`, for which the Potency entry was “inactive”.

As to `O=C(Nc1ccc(N2CCOCC2)cc1)c1ccc(-c2ccccc2[N+](=O)[O-])o1`, the Potency was 17.8 µM (active).

Regarding `O=C(Cc1ccc(F)cc1)N/N=C/c1ccc2c(c1)OCO2`, the Potency entry was “inactive”.

`COc1ccc(N2C(=O)CC(SC(C)C)C2=O)cc1` (stereo unspecified): the activity, negative = inhibition was -27.2% [at 102 µM].

Turning to `COc1ccc(S(=O)(=O)/N=C2\C=C(NS(=O)(=O)c3ccccc3)C(=O)c3ccccc32)cc1`, the Potency is 8.91 µM (active).

Take `CCOc1ccc(N(CC)S(=O)(=O)N2CCCC(C(=O)Nc3ccc(C(C)=O)cc3)C2)cc1` (stereo unspecified): the Potency entry is “inactive”.

Regarding `COc1cccc(/C=C/C(=O)OCC(=O)N2CCN(c3ccccc3)CC2)c1`, the activity, negative = inhibition is -4.22% [at 12.7 µM].

In the case of `c1ccc(CSc2nnc(-c3ccco3)c(-c3ccco3)n2)cc1`, the Potency was 6.31 µM (active).
